Assay [1] is described as follows: ATG_DR4_LXR_CIS: Attagene CIS-FACTORIAL HepG2 Assay for human Liver X Receptor (LXR), DR4 submotif (AID 2282929). The following applies: HepG2 Attagene DR4 cis-reporter, mRNA transcription; actives raise or lower the signal. A digest of the protocol:
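Fluorescence intensity of labelled reporter cDNA fragments, separated by capillary electrophoresis, gives the signal. HepG2 cells bearing cis-regulated reporter constructs were treated 24 h; activity fitted bidirectionally relative to DMSO negative control.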

Assay [2] is described as follows: ATG_Ets_CIS: Attagene CIS-FACTORIAL HepG2 Assay for human Erythroblast Transformation Specific (ETS) (AID 2282941). The following applies: HepG2 ETS cis-reporter transcription, actives raise or lower the signal. The method, boiled down:
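Multiplexed reporter transcript profiling: HepG2, 24 h treatment, total RNA to cDNA, PCR, 6-FAM labelling, HpaI cut, capillary electrophoresis. Gain- or loss-of-signal fitted against DMSO.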

The target of assay [3] is Hypoxia-inducible factor 1-alpha (Homo sapiens) (UniProt Q16665). Put plainly: ATG_HIF1a_CIS: Attagene CIS-FACTORIAL HepG2 Assay for human Hypoxia Inducible Factor 1 (HIF1A) (AID 2282951). The note with it: HepG2 Attagene cis-factorial HIF1a reporter transcription; actives raise or lower the signal. The method, boiled down: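 Fluorescence intensity of capillary-separated, 6-FAM-labelled reporter amplicons gives mRNA induction in HepG2 cells carrying transfected cis-promoter reporter units; cells exposed 24 h, responses fitted up or down from DMSO.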
Sequence of Hypoxia-inducible factor 1-alpha (Homo sapiens) (Q16665 whole entry, looked up): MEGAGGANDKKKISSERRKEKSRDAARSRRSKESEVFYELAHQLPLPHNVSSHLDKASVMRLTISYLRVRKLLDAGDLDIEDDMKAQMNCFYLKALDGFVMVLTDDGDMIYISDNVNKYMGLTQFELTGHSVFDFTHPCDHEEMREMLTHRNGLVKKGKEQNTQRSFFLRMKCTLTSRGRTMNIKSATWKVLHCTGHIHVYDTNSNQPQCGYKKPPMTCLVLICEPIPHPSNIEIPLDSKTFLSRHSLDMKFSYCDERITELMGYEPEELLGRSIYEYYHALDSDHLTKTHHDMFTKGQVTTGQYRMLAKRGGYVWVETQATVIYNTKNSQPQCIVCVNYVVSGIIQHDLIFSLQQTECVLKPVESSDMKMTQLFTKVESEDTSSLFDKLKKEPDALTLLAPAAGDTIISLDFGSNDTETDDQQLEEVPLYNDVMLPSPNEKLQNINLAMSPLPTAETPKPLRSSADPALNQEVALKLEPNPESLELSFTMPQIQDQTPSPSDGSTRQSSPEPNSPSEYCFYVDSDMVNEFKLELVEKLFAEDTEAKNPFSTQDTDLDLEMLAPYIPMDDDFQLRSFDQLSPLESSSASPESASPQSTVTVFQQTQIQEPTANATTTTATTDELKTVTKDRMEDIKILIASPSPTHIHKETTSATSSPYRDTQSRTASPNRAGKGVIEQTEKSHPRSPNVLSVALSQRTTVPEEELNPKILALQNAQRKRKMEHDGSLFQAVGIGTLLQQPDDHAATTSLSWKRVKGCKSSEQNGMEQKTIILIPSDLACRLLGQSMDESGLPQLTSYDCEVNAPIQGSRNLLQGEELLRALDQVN

In assay [4] the target is Hepatocyte nuclear factor 6 (Homo sapiens) (UniProt Q9UBC0). Nature of the assay: ATG_HNF6_CIS: Attagene CIS-FACTORIAL HepG2 Assay for human Hepatocyte Nuclear Factor 6 (HNF6) (AID 2282952). The note with it: HepG2 Attagene cis-factorial HNF6 reporter transcription; actives raise or lower the signal. The method, boiled down:
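Endogenous factor activity read in transiently transfected HepG2 via promoter-regulated reporter transcripts. RNA harvested 24 h post-dosing, reverse-transcribed, PCR-amplified, FAM-labelled, HpaI-digested and resolved by capillary electrophoresis; fitted in both directions against DMSO.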

For assay [5], the target named is Heat shock factor protein 1 (Homo sapiens) (UniProt Q00613). Nature of the assay: ATG_HSE_CIS: Attagene CIS-FACTORIAL HepG2 Assay for human Heat Shock Transcription Factor 1 (HSE) (AID 2282953). The note with it: HepG2 HSE cis-reporter, Attagene RNA transcription; actives raise or lower the signal. The method, boiled down:
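Reporter mRNA induction in HepG2 is measured 24 h after dosing, using transiently transfected multiplexed cis-regulated reporter units. Signal comes from capillary electrophoresis of labelled RT-PCR products, with DMSO as negative control.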

Assay [6] in a line: ATG_Sox_CIS: Attagene CIS-FACTORIAL HepG2 Assay for human SRY-box transcription factor (SOX) (AID 2282960). The following applies: HepG2 Attagene cis-factorial SOX reporter, mRNA; actives raise or lower the signal. A digest of the protocol:
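Measures mRNA induction of a SOX1-associated reporter in HepG2 after 24 h dosing. Fluorescently labelled RT-PCR fragments are separated by capillary electrophoresis, and gain or loss relative to DMSO control is fitted.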

The nature of assay [7]: ATG_TA_CIS: Attagene CIS-FACTORIAL HepG2 Assay for human TA Basal Promoter (AID 2282964). The following applies: HepG2 Attagene CIS-factorial TA basal promoter reporter; actives raise or lower the signal. The method, boiled down: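 Cis-factorial format in HepG2: reporters report endogenous factors, not chimeric Gal4 fusions. After 24 h treatment, reporter transcripts were measured by RT-PCR-capillary electrophoresis fluorescence, analysed bidirectionally versus DMSO.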

Assay [8] can be described thus: ATG_TCF_b_cat_CIS: Attagene CIS-FACTORIAL HepG2 Assay for human T-Cell-Factor with beta-catenin (TCF/b-cat) (AID 2282965). The following applies: HepG2 TCF/beta-catenin cis-reporter transcription, actives raise or lower the signal. The method, boiled down: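 Measured: reporter mRNA in HepG2 transiently transfected with cis-promoter reporter units, 24 h after chemical addition. Fitting was bidirectional, DMSO as negative control.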

The nature of assay [9]: ATG_TGFb_CIS: Attagene CIS-FACTORIAL HepG2 Assay for human Transforming Growth Factor (TGF) (AID 2282967). The following applies: HepG2 Attagene CIS TGFb reporter, mRNA transcription; actives raise or lower the signal. A digest of the protocol:
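Multiplexed cis-reporter HepG2 system, 24 h treatment; mRNA induction read by fluorescence after RT-PCR and CE; DMSO negative control, bidirectional curve fitting.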

In assay [10] the target is X-box-binding protein 1 (Homo sapiens) (UniProt P17861). Nature of the assay: ATG_Xbp1_CIS: Attagene CIS-FACTORIAL HepG2 Assay for human X-box Binding Protein 1 (XBP1) (AID 2282972). The following applies: HepG2 XBP1 cis-element reporter, Attagene multiplex; actives raise or lower the signal. The method, boiled down: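 Human hepatoma HepG2, cis-element reporter system, 24 h treatment; mRNA quantified by RT-PCR/CE fluorescence; fit relative to DMSO.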
Sequence of X-box-binding protein 1 (Homo sapiens) (P17861 whole entry, looked up): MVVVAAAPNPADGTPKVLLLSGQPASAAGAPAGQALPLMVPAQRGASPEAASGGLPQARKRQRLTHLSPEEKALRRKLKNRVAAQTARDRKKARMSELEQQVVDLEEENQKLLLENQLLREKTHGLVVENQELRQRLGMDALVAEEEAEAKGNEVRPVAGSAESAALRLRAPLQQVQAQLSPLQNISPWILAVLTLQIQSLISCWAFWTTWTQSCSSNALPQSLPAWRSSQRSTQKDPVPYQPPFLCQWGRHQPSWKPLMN

Assay [11] addresses Transcriptional activator Myb (Homo sapiens) (UniProt P10242). Nature of the assay: ATG_Myb_CIS: Attagene CIS-FACTORIAL HepG2 Assay for human Myeloblastosis (Myb) Proto-Oncogene Transcription Factor (AID 2282986). The note with it: HepG2 Attagene CIS-FACTORIAL Myb reporter transcription; actives raise or lower the signal. The method, boiled down: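 Transiently transfected HepG2 cells, treated 24 h. Reporter mRNA quantified by RT-PCR/capillary electrophoresis; bidirectional fit relative to DMSO.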

Assay [12] addresses Nuclear respiratory factor 1 (Homo sapiens) (UniProt Q16656). Put plainly: ATG_NRF1_CIS: Attagene CIS-FACTORIAL HepG2 Assay for human Nuclear Respiratory Factor 1 (NRF1) Orphan Gene (AID 2282987). The note with it: HepG2 NRF1 cis-element reporter, Attagene multiplex; actives raise or lower the signal. A digest of the protocol:
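Cells (HepG2, transient MRTU transfection) are exposed to compound for 24 h, then RNA isolated and reporter mRNA amplified and fluorescently labelled. Fragments are separated by capillary electrophoresis; signal change is fitted bidirectionally relative to DMSO.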

Assay [13] concerns the target Myc proto-oncogene protein (Homo sapiens) (UniProt P01106). Put plainly: ATG_Myc_CIS: Attagene CIS-FACTORIAL HepG2 Assay for human Myelocytomatosis (Myc) Proto-Oncogene Transcription Factor (AID 2282990). The following applies: HepG2, Attagene cis-reporter transcription factor activity; actives raise or lower the signal. A digest of the protocol: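 Cells of the HepG2 human liver line bear multiple cis-driven reporter transcription units. Reporter mRNA after 24 h exposure is reverse-transcribed, amplified, labelled and resolved by capillary electrophoresis, with gain- or loss-of-signal fitting relative to DMSO.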

The nature of assay [14]: ATG_NRF2_ARE_CIS: Attagene CIS-FACTORIAL HepG2 Assay for human Nuclear Factor Erythroid 2 Related Factor 2 (NFR2) response to Antioxidant Response Elements (ARE) (AID 2282992).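 On AC50: reporter mRNA level measured by RT-PCR and capillary electrophoresis fluorescence.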 The note with it: HepG2 Attagene ARE/NRF2 reporter, transcription factor activity; actives raise or lower the signal. A digest of the protocol:
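Fluorescence intensity of reporter-specific cDNA fragments, separated by capillary electrophoresis, reflects mRNA induction in transfected HepG2 cells at 24 h. Activity is fitted bidirectionally, DMSO serving as baseline.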

The nature of assay [15]: ATG_Oct_MLP_CIS: Attagene CIS-FACTORIAL HepG2 Assay for human Octamer-Binding Transcription Factor (Oct) (AID 2282993). The following applies: HepG2 Attagene cis-factorial Oct reporter, mRNA; actives raise or lower the signal. A digest of the protocol:
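After 24 h compound exposure, transfected HepG2 cells were lysed for total RNA; reporter-specific cDNA was PCR-amplified, fluorescently labelled and sized by capillary electrophoresis. Bidirectional curve fitting used DMSO as baseline.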

In assay [16] the target is Cellular tumor antigen p53 (Homo sapiens) (UniProt P04637). Put plainly: ATG_p53_CIS: Attagene CIS-FACTORIAL HepG2 Assay for human p53 Transcription Factor (AID 2282994). The following applies: HepG2 p53 cis-element reporter, Attagene mRNA; actives raise or lower the signal. A digest of the protocol:
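Transiently transfected HepG2 (multiple cis reporter transcription units); exposure 24 h; reporter RNA via RT-PCR, 6-FAM extension, 2 h HpaI digest at 37 C, CE detection; DMSO baseline.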

A short description of assay [17]: ATG_TAL_CIS: Attagene CIS-FACTORIAL HepG2 Assay for human TAL Basal Promoter (AID 2282966).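 Further: background control endpoint measuring basal TAL promoter reporter mRNA not a specific factor.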 The note with it: HepG2 Attagene cis-factorial TAL promoter reporter; actives raise or lower the signal. A digest of the protocol:
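Background-control endpoint: basal TAL promoter reporter transcripts in transiently transfected HepG2, measured 24 h after dosing. Read-out by RT-PCR with fluorescent primer extension and capillary electrophoresis; gain or loss of signal fitted relative to DMSO.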

Assay [18] addresses Nuclear receptor subfamily 1 group I member 2 (Homo sapiens) (UniProt O75469). Put plainly: ATG_PXR_TRANS: Attagene TRANS-FACTORIAL HepG2 Assay for human Pregnane X Receptor (PXR) (AID 2283008; active means hit-call score of the fitted dose curve at least 0.9, where 1 is the maximum). The method, boiled down:
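Transient HepG2 transfectants carrying multiplexed reporter transcription units; PXR activity read through a Gal4 chimera. 24 h exposure. RT-PCR/CE fluorescence; upward curve fit referenced to DMSO.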

Assay [19] can be described thus: ATG_XTT_Cytotoxicity: Cytotoxicity Assessment in the Attagene TRANS-FACTORIAL HepG2 Assay (AID 2283584; active means hit-call score of the fitted dose curve at least 0.9, where 1 is the maximum;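 on AC50: cells exposed to compound for 24 h before reading; active means loss of viability signal versus DMSO baseline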). A digest of the protocol:
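Viability endpoint from XTT after 24 h chemical exposure of reporter-transfected human HepG2 liver cells; signal loss fitted relative to DMSO negative control.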

Assay [20] is described as follows: ATG_M_06_CIS: Attagene CIS-FACTORIAL HepG2 Assay for M06 Transcription Factor (Internal Marker) (AID 2282950). The note with it: HepG2 Attagene CIS-FACTORIAL M06 internal marker reporter; actives raise or lower the signal. A digest of the protocol: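 Measured 24 h post-dosing in transiently transfected HepG2 cells, this internal-marker endpoint reports reporter mRNA via RT-PCR with fluorescent primer extension and capillary electrophoresis. DMSO served as negative control and baseline for bidirectional fitting.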

In general, AC50 refers to the concentration giving half of the maximal activity seen.

Results filed as inconclusive are left out. Active and inactive are the calls of the source. How the source made its calls, unless noted: active means hit-call score of the fitted dose curve at least 0.9, where 1 is the maximum; inactive means score below 0.9.

Sequence of Myc proto-oncogene protein (Homo sapiens) (P01106 whole entry, looked up): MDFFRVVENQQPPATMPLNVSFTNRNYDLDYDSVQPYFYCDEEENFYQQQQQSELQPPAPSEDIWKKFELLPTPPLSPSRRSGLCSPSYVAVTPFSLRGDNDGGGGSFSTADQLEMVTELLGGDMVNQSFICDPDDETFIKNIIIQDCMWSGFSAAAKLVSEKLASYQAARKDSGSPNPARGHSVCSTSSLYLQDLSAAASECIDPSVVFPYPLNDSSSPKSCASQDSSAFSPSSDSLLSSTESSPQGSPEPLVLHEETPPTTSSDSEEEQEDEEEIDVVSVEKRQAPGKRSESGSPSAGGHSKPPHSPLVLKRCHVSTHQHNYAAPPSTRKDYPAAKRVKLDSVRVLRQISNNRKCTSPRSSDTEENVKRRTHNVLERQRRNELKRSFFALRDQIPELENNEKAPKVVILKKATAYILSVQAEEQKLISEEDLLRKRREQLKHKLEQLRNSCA
Sequence of Hepatocyte nuclear factor 6 (Homo sapiens) (Q9UBC0 whole entry, looked up): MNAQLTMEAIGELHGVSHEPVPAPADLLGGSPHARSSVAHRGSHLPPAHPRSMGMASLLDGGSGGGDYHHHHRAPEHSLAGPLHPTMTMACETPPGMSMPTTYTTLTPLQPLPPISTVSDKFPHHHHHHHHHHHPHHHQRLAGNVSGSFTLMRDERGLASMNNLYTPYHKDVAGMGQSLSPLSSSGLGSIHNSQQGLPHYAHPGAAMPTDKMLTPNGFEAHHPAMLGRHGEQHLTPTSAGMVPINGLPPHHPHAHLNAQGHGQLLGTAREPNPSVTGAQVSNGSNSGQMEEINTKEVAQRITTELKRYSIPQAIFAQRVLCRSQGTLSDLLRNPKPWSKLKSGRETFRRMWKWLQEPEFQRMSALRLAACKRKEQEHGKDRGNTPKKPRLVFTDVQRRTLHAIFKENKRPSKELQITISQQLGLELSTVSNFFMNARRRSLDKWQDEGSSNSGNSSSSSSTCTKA
Sequence of Nuclear receptor subfamily 1 group I member 2 (Homo sapiens) (O75469 whole entry, looked up, the tested form may be a part): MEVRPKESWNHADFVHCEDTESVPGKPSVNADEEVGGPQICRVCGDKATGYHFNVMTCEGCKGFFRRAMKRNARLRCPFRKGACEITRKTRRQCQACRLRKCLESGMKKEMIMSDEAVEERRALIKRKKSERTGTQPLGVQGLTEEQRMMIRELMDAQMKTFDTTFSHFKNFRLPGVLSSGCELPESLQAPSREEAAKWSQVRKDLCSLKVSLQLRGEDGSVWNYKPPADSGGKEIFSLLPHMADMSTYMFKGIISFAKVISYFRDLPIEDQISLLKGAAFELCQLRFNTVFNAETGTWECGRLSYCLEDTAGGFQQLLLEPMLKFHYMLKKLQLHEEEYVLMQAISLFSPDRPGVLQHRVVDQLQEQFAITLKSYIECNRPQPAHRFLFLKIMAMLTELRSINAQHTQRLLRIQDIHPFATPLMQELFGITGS
Sequence of Cellular tumor antigen p53 (Homo sapiens) (P04637 whole entry, looked up): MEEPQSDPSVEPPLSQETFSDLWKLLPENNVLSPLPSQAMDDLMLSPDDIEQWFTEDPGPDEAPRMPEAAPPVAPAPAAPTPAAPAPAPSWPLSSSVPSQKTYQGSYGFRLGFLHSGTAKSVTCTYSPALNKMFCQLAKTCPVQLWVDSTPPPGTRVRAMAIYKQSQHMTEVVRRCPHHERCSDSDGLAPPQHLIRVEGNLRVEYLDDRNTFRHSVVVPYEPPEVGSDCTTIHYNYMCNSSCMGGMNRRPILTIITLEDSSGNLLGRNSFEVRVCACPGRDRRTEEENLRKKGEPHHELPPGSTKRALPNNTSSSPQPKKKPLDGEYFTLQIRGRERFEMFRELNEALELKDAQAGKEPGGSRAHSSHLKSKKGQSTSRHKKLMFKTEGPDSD
Sequence of Transcriptional activator Myb (Homo sapiens) (P10242 whole entry, looked up): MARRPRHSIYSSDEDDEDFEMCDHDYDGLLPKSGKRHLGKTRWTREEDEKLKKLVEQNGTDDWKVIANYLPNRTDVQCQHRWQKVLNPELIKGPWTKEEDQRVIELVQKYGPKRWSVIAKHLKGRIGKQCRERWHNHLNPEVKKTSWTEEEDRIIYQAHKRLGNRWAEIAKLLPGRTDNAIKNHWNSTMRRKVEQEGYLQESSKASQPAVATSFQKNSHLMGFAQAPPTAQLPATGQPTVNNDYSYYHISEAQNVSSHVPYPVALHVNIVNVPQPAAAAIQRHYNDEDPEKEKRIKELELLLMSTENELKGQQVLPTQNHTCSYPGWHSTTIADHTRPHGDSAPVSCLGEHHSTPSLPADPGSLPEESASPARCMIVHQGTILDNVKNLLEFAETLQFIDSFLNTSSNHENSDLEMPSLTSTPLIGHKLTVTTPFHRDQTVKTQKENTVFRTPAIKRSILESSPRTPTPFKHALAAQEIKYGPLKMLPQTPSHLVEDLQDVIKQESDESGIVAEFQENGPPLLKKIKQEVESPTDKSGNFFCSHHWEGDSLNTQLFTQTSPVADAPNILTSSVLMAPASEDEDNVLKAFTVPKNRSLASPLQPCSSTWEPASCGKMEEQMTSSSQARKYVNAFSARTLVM
Sequence of Heat shock factor protein 1 (Homo sapiens) (Q00613 whole entry, looked up): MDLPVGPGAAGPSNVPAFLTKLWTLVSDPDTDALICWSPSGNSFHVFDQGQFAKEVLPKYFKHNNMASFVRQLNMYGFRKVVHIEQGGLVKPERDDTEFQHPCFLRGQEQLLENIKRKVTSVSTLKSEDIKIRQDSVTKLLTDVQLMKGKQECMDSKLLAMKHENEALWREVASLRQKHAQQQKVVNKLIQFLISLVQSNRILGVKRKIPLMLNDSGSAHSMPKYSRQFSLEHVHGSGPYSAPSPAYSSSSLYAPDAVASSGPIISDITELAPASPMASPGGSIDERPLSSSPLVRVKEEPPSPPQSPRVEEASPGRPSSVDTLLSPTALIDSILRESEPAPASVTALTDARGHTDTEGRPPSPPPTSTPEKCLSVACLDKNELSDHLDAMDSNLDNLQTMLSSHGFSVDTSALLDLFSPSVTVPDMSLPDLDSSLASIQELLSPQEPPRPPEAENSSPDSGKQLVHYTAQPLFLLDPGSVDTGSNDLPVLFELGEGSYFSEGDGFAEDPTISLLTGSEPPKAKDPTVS
Sequence of Nuclear respiratory factor 1 (Homo sapiens) (Q16656 whole entry, looked up, the tested form may be a part): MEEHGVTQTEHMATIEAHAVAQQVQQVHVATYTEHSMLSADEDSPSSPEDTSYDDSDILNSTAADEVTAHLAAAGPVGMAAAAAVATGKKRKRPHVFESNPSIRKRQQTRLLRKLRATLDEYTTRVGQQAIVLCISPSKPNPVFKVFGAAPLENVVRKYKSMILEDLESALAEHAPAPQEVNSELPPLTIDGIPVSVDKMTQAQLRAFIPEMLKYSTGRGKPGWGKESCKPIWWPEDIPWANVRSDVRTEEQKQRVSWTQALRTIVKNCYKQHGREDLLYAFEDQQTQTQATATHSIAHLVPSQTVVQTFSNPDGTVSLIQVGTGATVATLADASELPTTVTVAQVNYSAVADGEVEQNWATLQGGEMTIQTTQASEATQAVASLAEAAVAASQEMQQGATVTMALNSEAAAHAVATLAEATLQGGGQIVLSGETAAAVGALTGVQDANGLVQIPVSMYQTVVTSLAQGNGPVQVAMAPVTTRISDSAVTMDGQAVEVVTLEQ

Consider `CCC(C)=NO`, for which the compound was called inactive in assay [1], in assay [2], in assay [3], in assay [4], in assay [5] and in assay [6]. The compound was called inactive in assay [7], in assay [8], in assay [9], in [10], in assay [11] and in assay [12]. Moreover, the result in assay [13], in assay [14], in assay [15] and in assay [16] was inactive.

Take `CCC(C)C1N=C(C)C(C)S1` (stereo not drawn): the call in assay [1], in assay [2], in assay [3], in [4], in [5] and in assay [6] was inactive. The outcome in [7], in [8], in assay [17], in assay [9], in [10] and in assay [11] was inactive. The compound was called inactive in assay [12], in [13], in assay [14], in assay [15], in assay [16] and in assay [19]. In addition, the AC50 in assay [18] is 4.45 µM (active).

As for `Oc1cccc2ccccc12`, the compound was called inactive in assay [1], in assay [2], in assay [20], in assay [3], in assay [4] and in [5]. Also, the outcome in assay [7], in [17], in assay [9], in [10], in assay [11] and in [12] was inactive. Further, the compound was called inactive in assay [13], in assay [15], in assay [16], in assay [18] and in [19]. The AC50 in [8] was 100 µM (active); in [14] it was 4.38 µM (active).

For `CC/C=C\CCCCCO`, the compound was called inactive in [1], in [2], in assay [20], in assay [3], in assay [4] and in assay [5]. In addition, the call in [6], in assay [7], in [8], in assay [9], in assay [10] and in assay [11] was inactive. Moreover, the call in [12], in assay [13], in assay [14], in assay [15], in assay [16] and in [18] was inactive. The call in [19] was inactive.

Take `COC(OC)C(C)c1ccccc1` (stereo not drawn): the compound was classed as inactive in [20], in assay [3], in assay [4], in assay [5], in assay [6] and in assay [7]. Further, the call in assay [8], in assay [9], in assay [10], in [11], in assay [12] and in assay [13] was inactive. In addition, the result in assay [14], in assay [15], in assay [16], in assay [18] and in assay [19] was inactive.

On to `CN(C)CCCN1c2ccccc2CCc2ccc(Cl)cc21`, for which the compound was classed as inactive in assay [4], in assay [5], in assay [7], in assay [17], in assay [9] and in assay [10]. Besides, the outcome in assay [11], in assay [12], in assay [13], in assay [15] and in [18] was inactive. Further, the AC50 in assay [6] was 11.1 µM (active); in assay [8], 7.29 µM (active); in assay [14], 17.7 µM (active); in assay [16], 4.07 µM (active); in assay [19], 25.7 µM (active).

`O=C(O)/C=C\C(=O)O`: the call in assay [1], in assay [2], in [20], in assay [3], in assay [4] and in [5] was inactive. The call in assay [7], in assay [8], in [9], in [10], in assay [11] and in [12] was inactive. Moreover, the call in [13], in assay [14], in [15], in assay [16] and in assay [19] was inactive.

With `CC(C)(C)NC(=O)[C@@H]1CN(Cc2cccnc2)CCN1C[C@@H](O)C[C@@H](Cc1ccccc1)C(=O)N[C@H]1c2ccccc2C[C@H]1O`, the compound was classed as inactive in [20], in [3], in [5], in assay [6], in [7] and in assay [8]. The call in assay [9], in assay [10], in assay [11], in assay [12], in assay [13] and in [14] was inactive. Also, the result in assay [15], in [16] and in assay [19] was inactive.
